Laboratory results from paper PMC7862700, “An all-to-all approach to the identification of sequence-specific readers for epigenetic DNA modifications on cytosine”.

How the values were obtained:
Test in all cases: DAPPL (digital affinity profiling via proximity ligation, sequencing); 10 mM Tris-HCl pH 7.5, 50 mM NaCl, 1 mM DTT, 4% glycerol, room temperature, 30 min; GST-TFs on glutathione beads, 16-mer random dsDNA library, 0.1% formaldehyde crosslink after washing; high values mean tight binding
FLI1 = target: T1, FLI1 (Homo sapiens, UniProt Q01543 1-452); settings: protein: recombinant; tags: N-terminal GST; dsDNA, one strand shown
T1 sequence: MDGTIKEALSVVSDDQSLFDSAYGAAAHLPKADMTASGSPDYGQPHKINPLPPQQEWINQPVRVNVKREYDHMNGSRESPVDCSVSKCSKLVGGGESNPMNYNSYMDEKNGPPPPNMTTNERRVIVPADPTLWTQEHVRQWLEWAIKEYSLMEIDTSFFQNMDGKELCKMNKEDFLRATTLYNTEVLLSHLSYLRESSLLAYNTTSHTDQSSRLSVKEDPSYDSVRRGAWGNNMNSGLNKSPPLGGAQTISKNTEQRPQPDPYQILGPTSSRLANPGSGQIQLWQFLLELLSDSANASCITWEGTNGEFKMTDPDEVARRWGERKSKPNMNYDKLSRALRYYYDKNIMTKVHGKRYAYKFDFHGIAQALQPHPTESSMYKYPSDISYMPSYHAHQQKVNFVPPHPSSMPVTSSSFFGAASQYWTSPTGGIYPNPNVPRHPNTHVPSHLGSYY
Summary of the method: (§1)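 Beads coated with glutathione captured GST-fused human transcription factors that had been expressed in yeast, and the factors were then given DNA barcodes and pooled with a tag-only sample. The pools were incubated with 200 nmole of a random double-stranded 16-mer DNA library in Tris/NaCl/DTT/glycerol buffer for 30 min at room temperature, washed, crosslinked with 0.1% formaldehyde and proximity-ligated with BsaI/T4 ligase at 37 °C for 1 h. PCR amplification and Illumina NextSeq500 sequencing came last. Binding signal is each hexamer's read frequency for a factor divided by its frequency for the tag-only sample.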

ELK1 = target: T2, ELK1 (Homo sapiens, UniProt P19419 1-428); settings: protein: recombinant; tags: N-terminal GST; dsDNA, one strand shown
T2 sequence: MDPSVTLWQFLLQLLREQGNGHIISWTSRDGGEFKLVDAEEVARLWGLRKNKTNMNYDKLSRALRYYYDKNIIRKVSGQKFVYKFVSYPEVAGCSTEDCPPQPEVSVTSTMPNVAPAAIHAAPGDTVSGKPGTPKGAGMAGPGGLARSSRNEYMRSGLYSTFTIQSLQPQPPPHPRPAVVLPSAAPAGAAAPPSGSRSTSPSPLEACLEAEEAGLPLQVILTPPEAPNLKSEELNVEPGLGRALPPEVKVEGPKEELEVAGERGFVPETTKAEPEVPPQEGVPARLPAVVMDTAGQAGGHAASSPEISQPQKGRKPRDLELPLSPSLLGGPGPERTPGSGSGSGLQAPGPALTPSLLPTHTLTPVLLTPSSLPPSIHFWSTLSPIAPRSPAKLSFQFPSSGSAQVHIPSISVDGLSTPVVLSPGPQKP
Summary of the method: as §1

GABPA = target: T3, GABPA (Homo sapiens, UniProt Q06546 1-454); settings: protein: recombinant; tags: N-terminal GST; dsDNA, one strand shown
T3 sequence: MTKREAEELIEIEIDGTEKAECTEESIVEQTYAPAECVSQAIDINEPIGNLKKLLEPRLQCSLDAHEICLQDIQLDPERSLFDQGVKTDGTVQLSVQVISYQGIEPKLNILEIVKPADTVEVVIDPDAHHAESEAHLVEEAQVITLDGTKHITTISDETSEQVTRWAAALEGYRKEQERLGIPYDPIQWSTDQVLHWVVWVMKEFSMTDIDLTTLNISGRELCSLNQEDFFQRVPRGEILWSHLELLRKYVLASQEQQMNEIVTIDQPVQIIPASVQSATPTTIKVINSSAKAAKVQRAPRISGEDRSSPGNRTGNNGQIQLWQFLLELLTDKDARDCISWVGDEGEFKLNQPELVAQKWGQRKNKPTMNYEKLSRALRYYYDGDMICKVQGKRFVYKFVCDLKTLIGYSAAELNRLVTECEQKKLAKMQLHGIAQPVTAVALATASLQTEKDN
Summary of the method: as §1

ERG = target: T4, ERG (Homo sapiens, UniProt P11308 1-479); settings: protein: recombinant; tags: N-terminal GST; dsDNA, one strand shown
T4 sequence: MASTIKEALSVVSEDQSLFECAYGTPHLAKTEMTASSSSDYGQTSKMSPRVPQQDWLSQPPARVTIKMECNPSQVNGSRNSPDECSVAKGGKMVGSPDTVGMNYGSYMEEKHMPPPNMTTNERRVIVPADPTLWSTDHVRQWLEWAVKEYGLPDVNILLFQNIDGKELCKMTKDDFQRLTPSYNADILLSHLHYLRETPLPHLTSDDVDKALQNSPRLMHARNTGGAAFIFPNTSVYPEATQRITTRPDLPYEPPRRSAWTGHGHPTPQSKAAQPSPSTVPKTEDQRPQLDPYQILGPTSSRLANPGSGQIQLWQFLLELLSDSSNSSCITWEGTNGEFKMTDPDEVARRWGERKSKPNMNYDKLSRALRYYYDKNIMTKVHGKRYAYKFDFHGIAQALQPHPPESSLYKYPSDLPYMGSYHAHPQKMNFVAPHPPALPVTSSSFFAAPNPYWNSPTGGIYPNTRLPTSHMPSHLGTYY
Summary of the method: as §1

ELF1 = ELF1 (Homo sapiens, UniProt P32519 1-619); settings: protein: recombinant; tags: N-terminal GST; dsDNA, one strand shown
Chain of ELF1 (P32519 whole entry): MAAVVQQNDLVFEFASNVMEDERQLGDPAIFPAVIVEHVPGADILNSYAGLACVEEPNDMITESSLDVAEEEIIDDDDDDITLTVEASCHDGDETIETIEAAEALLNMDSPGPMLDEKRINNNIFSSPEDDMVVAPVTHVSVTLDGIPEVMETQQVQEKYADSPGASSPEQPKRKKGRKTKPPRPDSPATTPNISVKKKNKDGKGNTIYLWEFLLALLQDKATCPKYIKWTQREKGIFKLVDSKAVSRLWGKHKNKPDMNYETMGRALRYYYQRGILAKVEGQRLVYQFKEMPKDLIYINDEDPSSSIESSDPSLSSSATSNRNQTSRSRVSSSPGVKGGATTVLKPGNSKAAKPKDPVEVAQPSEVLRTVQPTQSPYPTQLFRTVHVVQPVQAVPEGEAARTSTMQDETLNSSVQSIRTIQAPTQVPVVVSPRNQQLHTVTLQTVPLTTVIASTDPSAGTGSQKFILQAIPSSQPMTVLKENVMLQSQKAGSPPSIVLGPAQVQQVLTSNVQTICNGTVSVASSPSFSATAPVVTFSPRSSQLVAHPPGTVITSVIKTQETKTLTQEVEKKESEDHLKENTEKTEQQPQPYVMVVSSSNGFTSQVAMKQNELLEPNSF
Summary of the method: as §1

EHF = target: T5, EHF (Homo sapiens, UniProt Q9NZC4 1-300); settings: protein: recombinant; tags: N-terminal GST; dsDNA, one strand shown
T5 sequence: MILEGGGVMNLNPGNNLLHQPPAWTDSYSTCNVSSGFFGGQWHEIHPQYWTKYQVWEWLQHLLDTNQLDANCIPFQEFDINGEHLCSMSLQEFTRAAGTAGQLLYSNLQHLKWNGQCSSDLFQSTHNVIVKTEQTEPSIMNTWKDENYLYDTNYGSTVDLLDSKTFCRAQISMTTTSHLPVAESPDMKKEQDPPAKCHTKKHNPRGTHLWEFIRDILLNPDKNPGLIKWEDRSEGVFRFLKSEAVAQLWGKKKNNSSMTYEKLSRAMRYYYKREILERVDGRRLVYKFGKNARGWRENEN
Summary of the method: as §1

SPI1 = SPI1 (Homo sapiens, UniProt P17947 1-270); settings: protein: recombinant; tags: N-terminal GST; dsDNA, one strand shown
Summary of the method: as §1

SPIB = SPIB (Homo sapiens, UniProt Q01892 1-262); settings: protein: recombinant; tags: N-terminal GST; dsDNA, one strand shown
Chain of SPIB (Q01892 whole entry): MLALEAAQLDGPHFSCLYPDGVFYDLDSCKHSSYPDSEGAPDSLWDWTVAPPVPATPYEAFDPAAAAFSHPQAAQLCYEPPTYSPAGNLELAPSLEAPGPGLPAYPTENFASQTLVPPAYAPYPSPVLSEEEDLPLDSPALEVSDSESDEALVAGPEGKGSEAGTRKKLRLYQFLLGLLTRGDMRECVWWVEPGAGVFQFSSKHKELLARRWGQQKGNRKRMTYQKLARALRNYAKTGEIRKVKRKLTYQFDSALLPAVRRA
Summary of the method: as §1

ELK3 = target: T6, ELK3 (Homo sapiens, UniProt P41970 1-407); settings: protein: recombinant; tags: N-terminal GST; dsDNA, one strand shown
T6 sequence: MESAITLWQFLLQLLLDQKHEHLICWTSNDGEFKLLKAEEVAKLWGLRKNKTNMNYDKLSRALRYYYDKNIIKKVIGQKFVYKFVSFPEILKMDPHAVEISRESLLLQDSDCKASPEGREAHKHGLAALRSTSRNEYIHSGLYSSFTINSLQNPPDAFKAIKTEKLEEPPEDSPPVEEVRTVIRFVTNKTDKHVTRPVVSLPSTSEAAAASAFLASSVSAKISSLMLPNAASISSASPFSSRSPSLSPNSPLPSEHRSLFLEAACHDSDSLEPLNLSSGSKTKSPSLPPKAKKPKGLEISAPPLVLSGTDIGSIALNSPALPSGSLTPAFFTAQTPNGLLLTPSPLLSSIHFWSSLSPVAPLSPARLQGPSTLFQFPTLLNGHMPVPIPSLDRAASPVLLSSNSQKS
Summary of the method: as §1

FEV = target: T7, FEV (Homo sapiens, UniProt Q99581 1-238); settings: protein: recombinant; tags: N-terminal GST; dsDNA, one strand shown
T7 sequence: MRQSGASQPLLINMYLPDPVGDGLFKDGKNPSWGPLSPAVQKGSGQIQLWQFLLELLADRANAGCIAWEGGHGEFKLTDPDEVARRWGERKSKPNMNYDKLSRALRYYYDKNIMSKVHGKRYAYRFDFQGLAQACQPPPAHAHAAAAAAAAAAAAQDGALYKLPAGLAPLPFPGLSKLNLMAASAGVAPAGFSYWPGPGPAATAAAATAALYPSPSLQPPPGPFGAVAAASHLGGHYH
Summary of the method: as §1

ETV5 = ETV5 (Homo sapiens, UniProt P41161 1-510); settings: protein: recombinant; tags: N-terminal GST; dsDNA, one strand shown
Chain of ETV5 (P41161 whole entry): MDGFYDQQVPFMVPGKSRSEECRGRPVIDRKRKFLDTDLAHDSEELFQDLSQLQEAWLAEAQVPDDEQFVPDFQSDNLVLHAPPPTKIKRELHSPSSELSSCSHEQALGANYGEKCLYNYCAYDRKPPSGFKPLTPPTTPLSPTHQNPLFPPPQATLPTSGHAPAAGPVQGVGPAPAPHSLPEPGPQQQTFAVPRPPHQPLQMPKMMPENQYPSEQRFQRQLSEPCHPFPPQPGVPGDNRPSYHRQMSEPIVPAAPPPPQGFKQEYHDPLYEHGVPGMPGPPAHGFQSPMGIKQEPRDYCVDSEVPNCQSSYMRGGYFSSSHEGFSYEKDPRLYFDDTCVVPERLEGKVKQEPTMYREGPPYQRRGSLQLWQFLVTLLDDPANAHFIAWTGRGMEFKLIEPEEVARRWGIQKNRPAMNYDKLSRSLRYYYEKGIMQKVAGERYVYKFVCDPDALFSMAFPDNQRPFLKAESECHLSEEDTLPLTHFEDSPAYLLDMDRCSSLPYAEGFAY
Summary of the method: as §1

HSF1 = HSF1 (Homo sapiens, UniProt Q00613 1-529); settings: protein: recombinant; tags: N-terminal GST; chain copies: 3; dsDNA, one strand shown
Chain of HSF1 (Q00613 whole entry): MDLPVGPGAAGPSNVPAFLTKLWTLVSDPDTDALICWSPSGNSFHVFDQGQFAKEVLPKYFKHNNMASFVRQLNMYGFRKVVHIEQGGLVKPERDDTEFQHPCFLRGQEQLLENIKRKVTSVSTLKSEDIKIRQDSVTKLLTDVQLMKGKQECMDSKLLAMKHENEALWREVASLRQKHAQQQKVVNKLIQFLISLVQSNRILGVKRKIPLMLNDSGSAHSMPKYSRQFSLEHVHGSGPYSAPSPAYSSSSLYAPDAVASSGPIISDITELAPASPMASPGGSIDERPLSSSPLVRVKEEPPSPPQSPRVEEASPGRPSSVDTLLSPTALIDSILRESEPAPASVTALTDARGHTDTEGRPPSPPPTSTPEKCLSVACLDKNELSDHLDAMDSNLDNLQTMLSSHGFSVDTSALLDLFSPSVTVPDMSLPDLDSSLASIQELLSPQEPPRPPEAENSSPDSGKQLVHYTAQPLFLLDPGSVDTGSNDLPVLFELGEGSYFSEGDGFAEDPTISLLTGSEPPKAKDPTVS
Summary of the method: as §1

SPIC = target: T8, SPIC (Homo sapiens, UniProt Q8N5J4 1-248); settings: protein: recombinant; tags: N-terminal GST; dsDNA, one strand shown
T8 sequence: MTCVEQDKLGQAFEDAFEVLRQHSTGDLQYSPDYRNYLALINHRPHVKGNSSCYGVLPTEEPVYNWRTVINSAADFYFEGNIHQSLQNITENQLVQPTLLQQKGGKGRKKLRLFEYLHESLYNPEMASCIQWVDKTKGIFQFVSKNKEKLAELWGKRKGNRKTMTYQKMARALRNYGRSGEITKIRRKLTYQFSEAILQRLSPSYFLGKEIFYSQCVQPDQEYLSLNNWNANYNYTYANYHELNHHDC
Summary of the method: as §1

ELF4 = ELF4 (Homo sapiens, UniProt Q99607 1-663); settings: protein: recombinant; tags: N-terminal GST; dsDNA, one strand shown
Chain of ELF4 (Q99607 whole entry): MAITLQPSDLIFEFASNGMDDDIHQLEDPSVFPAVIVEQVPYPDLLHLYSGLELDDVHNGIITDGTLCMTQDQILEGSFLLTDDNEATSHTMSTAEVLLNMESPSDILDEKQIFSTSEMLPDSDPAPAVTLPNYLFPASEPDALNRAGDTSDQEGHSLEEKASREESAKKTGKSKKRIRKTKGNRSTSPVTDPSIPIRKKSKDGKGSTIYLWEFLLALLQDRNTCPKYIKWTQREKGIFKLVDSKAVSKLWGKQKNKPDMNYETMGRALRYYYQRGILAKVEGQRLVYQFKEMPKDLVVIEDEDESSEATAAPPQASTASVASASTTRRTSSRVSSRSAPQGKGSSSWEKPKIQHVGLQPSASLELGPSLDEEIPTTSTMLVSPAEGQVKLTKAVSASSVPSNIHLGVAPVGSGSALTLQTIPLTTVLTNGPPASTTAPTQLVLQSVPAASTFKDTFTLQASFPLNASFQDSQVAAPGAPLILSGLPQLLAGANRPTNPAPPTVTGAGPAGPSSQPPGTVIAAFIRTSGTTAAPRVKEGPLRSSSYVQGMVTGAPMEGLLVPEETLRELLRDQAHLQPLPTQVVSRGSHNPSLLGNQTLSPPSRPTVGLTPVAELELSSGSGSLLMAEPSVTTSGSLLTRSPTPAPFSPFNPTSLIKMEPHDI
Summary of the method: as §1

ELK4 = target: T9, ELK4 (Homo sapiens, UniProt P28324-2 1-405); settings: protein: recombinant; tags: N-terminal GST; dsDNA, one strand shown
T9 sequence: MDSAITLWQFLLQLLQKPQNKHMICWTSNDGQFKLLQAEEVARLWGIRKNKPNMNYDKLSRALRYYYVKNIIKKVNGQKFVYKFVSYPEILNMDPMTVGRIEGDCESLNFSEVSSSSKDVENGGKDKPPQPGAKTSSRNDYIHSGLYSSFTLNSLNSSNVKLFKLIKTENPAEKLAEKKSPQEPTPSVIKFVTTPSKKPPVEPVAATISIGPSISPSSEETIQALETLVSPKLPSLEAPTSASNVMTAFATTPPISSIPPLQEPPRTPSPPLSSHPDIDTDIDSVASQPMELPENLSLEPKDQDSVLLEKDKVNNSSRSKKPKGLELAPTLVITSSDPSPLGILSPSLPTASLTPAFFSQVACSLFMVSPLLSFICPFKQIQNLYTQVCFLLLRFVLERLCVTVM
Summary of the method: as §1

ETV2 = target: T10, ETV2 (Homo sapiens, UniProt O00321 1-342); settings: protein: recombinant; tags: N-terminal GST; dsDNA, one strand shown
T10 sequence: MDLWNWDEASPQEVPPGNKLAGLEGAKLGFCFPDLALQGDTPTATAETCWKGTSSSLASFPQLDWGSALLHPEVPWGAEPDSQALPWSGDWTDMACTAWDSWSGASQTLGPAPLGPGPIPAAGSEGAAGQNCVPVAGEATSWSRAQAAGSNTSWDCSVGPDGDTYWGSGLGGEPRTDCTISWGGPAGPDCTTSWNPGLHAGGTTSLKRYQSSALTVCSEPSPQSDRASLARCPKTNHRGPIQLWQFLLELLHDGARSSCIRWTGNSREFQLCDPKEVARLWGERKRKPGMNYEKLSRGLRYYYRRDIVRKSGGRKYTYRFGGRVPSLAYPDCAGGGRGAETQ
Summary of the method: as §1

ELF3 = target: T11, ELF3 (Homo sapiens, UniProt P78545 1-371); settings: protein: recombinant; tags: N-terminal GST; dsDNA, one strand shown
T11 sequence: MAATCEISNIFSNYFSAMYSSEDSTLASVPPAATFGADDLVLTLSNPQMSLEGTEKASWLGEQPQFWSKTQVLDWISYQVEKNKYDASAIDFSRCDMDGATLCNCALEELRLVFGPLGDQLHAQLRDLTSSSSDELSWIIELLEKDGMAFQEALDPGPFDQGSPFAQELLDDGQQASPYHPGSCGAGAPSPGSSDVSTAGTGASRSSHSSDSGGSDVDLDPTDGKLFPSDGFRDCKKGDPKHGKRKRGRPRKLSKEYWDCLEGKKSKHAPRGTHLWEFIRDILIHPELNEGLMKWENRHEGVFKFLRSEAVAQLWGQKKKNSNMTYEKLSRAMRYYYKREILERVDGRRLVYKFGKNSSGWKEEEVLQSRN
Summary of the method: as §1

CRX = CRX (Homo sapiens, UniProt O43186 1-299); settings: protein: recombinant; tags: N-terminal GST; dsDNA, one strand shown
Chain of CRX (O43186 whole entry): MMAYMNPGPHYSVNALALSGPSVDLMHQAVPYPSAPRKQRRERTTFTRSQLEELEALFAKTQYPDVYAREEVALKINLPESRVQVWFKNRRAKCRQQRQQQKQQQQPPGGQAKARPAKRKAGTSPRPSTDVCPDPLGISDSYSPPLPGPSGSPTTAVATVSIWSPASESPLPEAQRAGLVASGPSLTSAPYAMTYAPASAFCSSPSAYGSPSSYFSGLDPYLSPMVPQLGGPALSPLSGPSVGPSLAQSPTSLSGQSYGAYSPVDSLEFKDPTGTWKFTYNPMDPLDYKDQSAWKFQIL
Summary of the method: as §1

ETV1 = ETV1 (Homo sapiens, UniProt P50549 1-477); settings: protein: recombinant; tags: N-terminal GST; dsDNA, one strand shown
Chain of ETV1 (P50549 whole entry): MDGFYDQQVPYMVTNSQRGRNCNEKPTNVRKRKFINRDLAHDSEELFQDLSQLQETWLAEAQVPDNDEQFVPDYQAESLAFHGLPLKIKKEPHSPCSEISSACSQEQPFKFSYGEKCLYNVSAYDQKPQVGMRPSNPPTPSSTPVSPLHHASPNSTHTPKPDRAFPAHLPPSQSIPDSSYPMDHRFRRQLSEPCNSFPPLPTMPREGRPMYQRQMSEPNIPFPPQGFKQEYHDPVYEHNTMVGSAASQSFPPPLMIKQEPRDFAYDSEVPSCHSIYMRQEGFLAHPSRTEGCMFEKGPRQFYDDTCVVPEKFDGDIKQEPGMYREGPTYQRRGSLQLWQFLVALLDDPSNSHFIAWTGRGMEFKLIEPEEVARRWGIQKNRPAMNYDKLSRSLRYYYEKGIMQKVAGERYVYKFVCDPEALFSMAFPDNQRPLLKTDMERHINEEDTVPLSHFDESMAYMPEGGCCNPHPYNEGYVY
Summary of the method: as §1

## CCTAAT
FLI1
  binding signal: 1.32 fold enrichment (6-mer frequency, TF over GST control)
ELK1
  binding signal: 1.12 fold enrichment (6-mer frequency, TF over GST control)
GABPA
  binding signal: 1.29 fold enrichment (6-mer frequency, TF over GST control)
ERG
  binding signal: 1.34 fold enrichment (6-mer frequency, TF over GST control)
ELF1
  binding signal: 1.39 fold enrichment (6-mer frequency, TF over GST control)
EHF
  binding signal: 1.28 fold enrichment (6-mer frequency, TF over GST control)
SPI1
  binding signal: 1.34 fold enrichment (6-mer frequency, TF over GST control)
SPIB
  binding signal: 1.44 fold enrichment (6-mer frequency, TF over GST control)
ELK3
  binding signal: 1.29 fold enrichment (6-mer frequency, TF over GST control)
FEV
  binding signal: 1.32 fold enrichment (6-mer frequency, TF over GST control)
ETV5
  binding signal: 1.31 fold enrichment (6-mer frequency, TF over GST control)
HSF1
  binding signal: 1.75 fold enrichment (6-mer frequency, TF over GST control)
SPIC
  binding signal: 1.33 fold enrichment (6-mer frequency, TF over GST control)
ELF4
  binding signal: 1.26 fold enrichment (6-mer frequency, TF over GST control)
ELK4
  binding signal: 1.24 fold enrichment (6-mer frequency, TF over GST control)
ETV2
  binding signal: 1.44 fold enrichment (6-mer frequency, TF over GST control)
ELF3
  binding signal: 1.52 fold enrichment (6-mer frequency, TF over GST control)
CRX
  binding signal: 2.61 fold enrichment (6-mer frequency, TF over GST control)
ETV1
  binding signal: 1.38 fold enrichment (6-mer frequency, TF over GST control)
